We go through 13 compounds from PubChem BioAssay (NCATS).

The test system of one assay is CRL-7250. Description: Cytotoxic Profiling of Annotated Libraries Using Quantitative High-Throughput Screening (AID 1296008). For max response: % is set by controls: 0 for no effect and ±100 for the full control effect. Note: nearly all actives have a fitted effect of over 60% in size. Note: potency is the fitted concentration of half-maximal effect. The conditions noted are these: Five cell lines viability, CellTiter-Glo ATP luminescence, 48-72 h; max response: active compounds read low. In outline: (§1)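 Compounds were pin-transferred onto cells and incubated 48 or 72 hr at 37 degree Celsius, 95% humidity. CellTiter-Glo was added, plates sat 10 min at room temperature, then ATP-coupled luminescence was imaged as the viability read-out.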
For orientation: In ATP-based viability assays light output follows the ATP content of the culture.

Another assay has as its system HEK293. Described as above. The conditions noted are these: Five cell lines viability, CellTiter-Glo ATP luminescence, 48-72 h; max response: active compounds read low. In outline:
as §1

Assay [1] deals with HaCat. The assay is described as above. As to conditions: Five cell lines viability, CellTiter-Glo ATP luminescence, 48-72 h; max response: active compounds read low. In outline: as §1
The test system of a further assay is KB-3-1. Described as above. The conditions noted are these: Five cell lines viability, CellTiter-Glo ATP luminescence, 48-72 h; max response: active compounds read low. In a few lines: as §1
For assay [2], the system named is NIH3T3. The description is as above. As to conditions: Five cell lines viability, CellTiter-Glo ATP luminescence, 48-72 h; max response: active compounds read low. In outline:
as §1

In assay [3] the test system is HACAT. Description: qHTS assay to identify novel small-molecules to repurpose for Merkel cell carcinoma treatment (AID 1296009). Note: nearly all actives have a fitted effect of over 60% in size. The conditions noted are these: MCC and control cell lines, CellTiter-Glo viability, 72 h; at 44.8 µM (top of the series) unless noted. In outline:
(§2)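 Luminescence from CellTiter-Glo, read 10 min after addition at room temperature, reported viability following a 72 hr, 37 degree celsius treatment with NPC or MIPE compounds in titration; values normalized to plate controls.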
A general note: Quantitative high-throughput screening tests each substance at several concentrations.

For assay [4], the system named is NIH3T3. Described as above. As to conditions: MCC and control cell lines, CellTiter-Glo viability, 72 h; at 44.8 µM (top of the series) unless noted. In outline:
as §2

The test system of a further assay is C33A. Description: Primary qHTS to identify gynecologic anti-cancer compounds using libraries of approved drugs and bioactive compounds (AID 1345084). Note: % is set by controls: 0 for no effect and ±100 for the full control effect; nearly all actives have a fitted effect of over 55% in size. As to conditions: Gynecologic cancer cell panel viability, ATPlite luminescence, 48 h; series mostly up to 57.5 µM. In outline:
(§3)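 In this quantitative HTS, cell killing is estimated from loss of ATP-dependent luciferase light. Cells see five compound concentrations over a 48 h exposure.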

For a further assay, the system named is CASKI. Described as above. As to conditions: Gynecologic cancer cell panel viability, ATPlite luminescence, 48 h; series mostly up to 57.5 µM. In outline: as §3
A further assay relates to Es-2. The assay is described as above. The conditions noted are these: Gynecologic cancer cell panel viability, ATPlite luminescence, 48 h; series mostly up to 57.5 µM. In outline: as §3
A further assay relates to HeLa. The assay is described as above. As to conditions: Gynecologic cancer cell panel viability, ATPlite luminescence, 48 h; series mostly up to 57.5 µM. In outline: as §3
Another assay concerns Hek293T. Described as above. The conditions noted are these: Gynecologic cancer cell panel viability, ATPlite luminescence, 48 h, control line for the selectivity index; series mostly up to 57.5 µM. In a few lines: as §3
The subject of a further assay is JEG-3. The description is as above. The conditions noted are these: Gynecologic cancer cell panel viability, ATPlite luminescence, 48 h; series mostly up to 57.5 µM. In outline:
as §3

A further assay deals with OV90. The assay is described as above. As to conditions: Gynecologic cancer cell panel viability, ATPlite luminescence, 48 h; series mostly up to 57.5 µM. In outline: as §3
In another assay the test system is CAOV3. The description is as above. The conditions noted are these: Gynecologic cancer cell panel viability, ATPlite luminescence, 48 h; series mostly up to 57.5 µM. In outline: as §3

Results filed as inconclusive are left out. A number with no mark means an inactive call. Calls of active or inactive are those of the source. Calls come from the whole dose curve; as a rule, active = well fitted curve in the direction sought with a large enough effect; inconclusive = small, poorly fitted or top-dose-only effect, or another doubt; inactive = no such curve, though single readings can be large; an effect the other way counts as inactive or inconclusive.

With `CC(=O)NC1CC(=O)C23C(=O)NC(Cc4c[nH]c5ccccc45)C2C(C)=C(C)C(O)C3/C=C/CC(C)/C=C(/C)C(O)C1O` (configuration not stated), the max response was -0.702% in the assay on CRL-7250, 4.13% with HEK293 and 0.623% in the assay with KB-3-1. In addition, the outcome with HaCat [1], in the assay with NIH3T3 [2] and in the assay on CASKI was inactive. For the same compound, the outcome with HACAT [3] and with NIH3T3 [4] was “inactive [at 17.4 µM]” each time. For the same compound, the Potency result in the assay on C33A, with Es-2, in the assay with HeLa, in the assay on Hek293T, in the assay on JEG-3 and in the assay on OV90 was “inactive” each time.
As for `O=C(CCCCC1CCCCC1)N1CCC(c2cnc[nH]2)CC1`, the max response in the assay on CRL-7250 was -15.2%; with KB-3-1, -20.1%. In the assay on HEK293, the Potency is 5.8 µM (active). The outcome in the assay with HaCat [1], in the assay with NIH3T3 [2], with HACAT [3], in the assay with NIH3T3 [4] and with CASKI was inactive. The Potency result with CAOV3, in the assay on Es-2, with HeLa and with JEG-3 was “inactive” in each case.
On to `C/C=C(\C)C(=O)OCC1OC(OC2OC(CO)C(O)C(O)C2O)C(O)C(O)C1O` (configuration not stated), for which the outcome in the assay with CRL-7250, with HaCat [1], in the assay with KB-3-1 and in the assay with CASKI was inactive. Further, the max response is -3.96% in the assay with HEK293 and -3.87% with NIH3T3 [2]. Moreover, the outcome in the assay with HACAT [3] is “inactive [at 17.4 µM]”. Also, the Potency result with C33A, in the assay with CAOV3, in the assay on Es-2, in the assay with HeLa, in the assay with Hek293T and in the assay with JEG-3 was “inactive” in each case. Moreover, the Potency result in the assay with OV90 was “inactive”.
For the compound `CC(=O)O[C@@H]1CC2C(C)(C)C(=O)C=C[C@]2(C)C2CC[C@]3(C)C(=CC(=O)[C@@H]3c3ccoc3)[C@@]21C` (some centres not stated), the max response with CRL-7250 is 0.62%; with HEK293, -22.3%; with NIH3T3 [2], 0.533%. Further, the outcome in the assay with HaCat [1], with KB-3-1 and with CASKI was inactive. Besides, in the assay on HACAT [3], the outcome is “inactive [at 17.4 µM]”. The Potency result with C33A, with CAOV3, with Es-2, in the assay on HeLa, in the assay with Hek293T and with JEG-3 was “inactive” each time.
Take `CC1(C)CC[C@]2(C(=O)O[C@@H]3O[C@H](CO)[C@@H](O)[C@H](O)[C@H]3O)CC[C@]3(C)C(=CCC4[C@@]5(C)CC[C@H](O[C@H]6O[C@H](CO)[C@@H](O)[C@H](O[C@@H]7O[C@H](CO)[C@@H](O)[C@H](O)[C@H]7O)[C@H]6O)C(C)(C)C5CC[C@]43C)[C@@H]2C1` (some centres not stated): the max response in the assay on CRL-7250 was -1.95%; in the assay with HEK293, -4.45%; in the assay on KB-3-1 it was 4.79%. Also, the outcome with HaCat [1] and in the assay with NIH3T3 [2] was inactive. For the same compound, the outcome with HACAT [3] and in the assay with NIH3T3 [4] was “inactive [at 9.27 µM]” each time. The activity change, negative = cytotoxicity with C33A was 0.319% [at 11.6 µM]; with CASKI, -7.8% [at 11.6 µM]; in the assay with Es-2, -1.42% [at 11.6 µM]; in the assay on HeLa, 11.5% [at 11.6 µM]; in the assay with Hek293T, 5.32% [at 11.6 µM]; with JEG-3, -9.09% [at 11.6 µM]. The activity change, negative = cytotoxicity in the assay with OV90 is -0.2% [at 11.6 µM].
As to `C/C=C1/C[N+](C)([O-])C2Cc3c([nH]c4ccccc34)C(=O)CC1C2C(=O)OC` (configuration not stated), the max response is -5.18% with CRL-7250, -0.509% in the assay on HEK293, 8.09% in the assay with KB-3-1 and -1.66% with NIH3T3 [2]. In addition, the result with HaCat [1], in the assay on HACAT [3] and with CASKI was inactive. In addition, the Potency result in the assay on C33A, in the assay on CAOV3, in the assay on Es-2, in the assay on HeLa, in the assay with Hek293T and in the assay with JEG-3 was “inactive” throughout. The Potency result in the assay on OV90 was “inactive”.
As to `COC(=O)C1C(c2ccc(O)cc2)C(C(=O)O)C1c1ccc(O)cc1` (configuration not stated), the max response in the assay on CRL-7250 was -7.64%; with HEK293 it was -2.14%; with KB-3-1, 7.92%; with NIH3T3 [2] it was -3.05%. In addition, the compound was classed as inactive in the assay on HaCat [1], in the assay with HACAT [3] and in the assay with CASKI. The Potency entry in the assay on C33A, in the assay on CAOV3, with Es-2, in the assay with HeLa, in the assay on Hek293T and in the assay with JEG-3 was “inactive” each time. In addition, the Potency entry in the assay with OV90 was “inactive”.
In the case of `CCC(C)/C=C(C)/C=C/C1=CC2=C(Cl)C(=O)C(C)(OC(C)=O)C(=O)C2=CN1CCCCC(N)C(=O)O` (configuration not stated), the max response was -2.74% in the assay with CRL-7250, 3.25% in the assay with HEK293 and 3.52% with NIH3T3 [2]. The call in the assay on HaCat [1], with KB-3-1 and in the assay on CASKI was inactive. Also, the outcome in the assay with HACAT [3] is “inactive [at 17.4 µM]”. Further, the Potency entry in the assay on C33A, in the assay with CAOV3, with Es-2, in the assay on HeLa, in the assay with Hek293T and in the assay on JEG-3 was “inactive” each time. Besides, the Potency result in the assay on OV90 is “inactive”.
As for `CC(=O)NC1C(OC2CCC3(C)C(CCC4(C)C3CC=C3C5CC(C)(C)CCC5(C(=O)O)C(O)CC34C)C2(C)C)OC(CO)C(O)C1O` (configuration not stated), the max response was -37.4% with CRL-7250, -25.2% in the assay with HEK293 and 0.467% in the assay with KB-3-1. Besides, the compound was called inactive with HaCat [1], with NIH3T3 [2] and with CASKI. Moreover, the outcome with HACAT [3] and in the assay on NIH3T3 [4] was “inactive [at 17.4 µM]” throughout. Moreover, the Potency result in the assay with C33A, in the assay with Es-2, in the assay on HeLa, with Hek293T, with JEG-3 and in the assay with OV90 was “inactive” in each case.
In the case of `N#Cc1cccc(-c2c[nH]c3ncnc(N4CCOCC4)c23)c1`, the result in the assay on CRL-7250, in the assay on HaCat [1], in the assay on NIH3T3 [2], in the assay with HACAT [3], in the assay on NIH3T3 [4] and with CASKI was inactive. Also, the max response in the assay with HEK293 was -6.95%; in the assay with KB-3-1, -3.64%. Also, the Potency entry with CAOV3, with Es-2, with HeLa, in the assay with Hek293T, with JEG-3 and in the assay on OV90 was “inactive” throughout.
Regarding `CC(O)CCc1ccc(O[C@@H]2O[C@H](CO)[C@@H](O)[C@H](O)[C@H]2O)cc1` (some centres not stated), the max response was 0.631% in the assay with CRL-7250, 3.66% with HEK293, 2.69% in the assay on KB-3-1 and -0.367% with NIH3T3 [2]. In addition, the compound was called inactive in the assay with HaCat [1], in the assay with HACAT [3] and in the assay on CASKI. Besides, the Potency result with C33A, in the assay with CAOV3, with Es-2, with HeLa, in the assay on Hek293T and with JEG-3 was “inactive” in each case.
Consider `COc1cc(CO)ccc1O[C@@H]1O[C@H](CO)[C@@H](O)[C@H](O)[C@H]1O`, for which the max response with CRL-7250 was -0.424%; with HEK293 it was -18.7%; in the assay with KB-3-1, 5.53%. Besides, the compound was called inactive with HaCat [1], in the assay with NIH3T3 [2], in the assay with HACAT [3], in the assay on NIH3T3 [4] and with CASKI. The Potency entry in the assay with C33A, in the assay on Es-2, in the assay with HeLa, with Hek293T, in the assay on JEG-3 and with OV90 was “inactive” throughout.
Consider `Cc1ncc(NC(=O)c2ccc(CN3CCN(C)CC3)c(C(F)(F)F)c2)cc1Nc1nccc(-c2cccnc2)n1`, for which the values for the max response in the assay with CRL-7250, in the assay on KB-3-1 and with NIH3T3 [2] were -2.29%, 8.35% and 1.55%, respectively. Moreover, the Potency in the assay on HEK293 is 16.4 µM (active). The call in the assay with HaCat [1], with HACAT [3] and with CASKI was inactive. In addition, the Potency result in the assay with C33A, in the assay with CAOV3, in the assay with Es-2, with HeLa, with Hek293T and with JEG-3 was “inactive” throughout.
